MITF TRPM1 HTS: increases MITF-driven TRPM1 promoter luciferase signal; SK-MEL-5 TRPM1-promoter luciferase, 24 h; % of positive control, neutral wells = 0; activation, % at 12.5 µM; 0.75% of 300,000 active;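 active = mean activation of at least 80% with every replicate also reaching 80%; inconclusive = mean reaches 80% but some replicate falls short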
esBAF inh: SWI/SNF esBAF complex inhibition. reporter increase, % at 12.5 µM. mouse ES cells, Bmi1-luciferase knock-in reporter, 24 h; 100% = twice the neutral-well signal. 2% of 350,000 active; in the data active = activation above about 40%; inconclusive = no clear call, values can overlap the other calls;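 note: a rise in the Bmi1 reporter signal indicates esBAF inhibition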
HSF1 inhib: HSF1 inhibition. NIH3T3-HGL HSE-luciferase, MG132-induced, luminescence 8 h; stronger effect = lower value. activity change, negative = inhibition, % at 7.5 µM (by protocol). 0.77% of 300,000 active;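 active = more than half of replicate wells show activity change below -50%, luminescence cut by over half; inconclusive = some wells, but at most half, below -50%; inactive = no replicate well below -50%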;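 note: luciferase reports HSF-1 transcriptional activity via heat shock element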
Wnt act: Wnt/beta-catenin pathway activation. Wnt/beta-catenin reporter cell assay, activator, plate reader. activation, % at 9.35 µM. 1.2% of 300,000 active. AID 743398; in the data active = activation above about 30%, passing the limit was not always enough; inconclusive = no clear call, values can overlap the other calls
HSF-1 act: increases HSF-1 driven luciferase reporter signal. NIH3T3-HGL HSF-1 luciferase reporter, MG132, 8 h; 100% = twice DMSO control signal. activation, % at 9 µM. 1.7% of 300,000 active;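 active = mean replicate activation of at least 50% with a set share of replicates each reaching 50%; inconclusive = only one of those two conditions met; inactive = mean below 50% and too few replicates reaching it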
Hits are given with their value. In the library only some 3.9% were active in any assay of this set; here they are far more common.

`C[C@@H]1CN([C@H](C)CO)C(=O)c2cc(NS(=O)(=O)c3ccccc3)ccc2O[C@@H]1CN(C)C(=O)Nc1cccc2ccccc12` gave esBAF inh inactive.
`COc1ccccc1-c1nc(-c2ccc(C)nc2OC)no1` gave esBAF inh 69, HSF1 inhib inactive, Wnt act 61 and HSF-1 act inactive.
For O=[N+]([O-])c1ccccc1-c1ccc(C(=S)N2CCCCC2)o1 the results were esBAF inh inconclusive, HSF1 inhib inactive, Wnt act inactive and HSF-1 act inactive.
COc1ccc(S(=O)(=O)N(C)C[C@H]2Oc3c(NS(=O)(=O)c4ccc(Cl)cc4)cccc3C(=O)N([C@H](C)CO)C[C@@H]2C)cc1 was read as esBAF inh inactive.
Screening Cc1c(-c2nc(N)nc(Nc3ccccc3F)n2)oc2ccccc12 returned MITF TRPM1 HTS 121.8 and esBAF inh 48.3.
`CN(C)/C=N/c1cnc(C(=O)c2ccc(Cl)cc2)n1C` gave MITF TRPM1 HTS inconclusive, esBAF inh 45.4, HSF1 inhib inactive and HSF-1 act 62.2.
For O=[N+]([O-])c1cccc(C=NN2CCCCCC2)c1 the results were MITF TRPM1 HTS inactive, esBAF inh 79 and Wnt act inactive.
Cc1ccc(S(=O)(=O)Nc2ccc3c(c2)CC(=O)N([C@H](C)CO)C[C@@H](C)[C@H](CN(C)C(=O)Nc2c(C)noc2C)O3)cc1 was read as esBAF inh inactive.
Screening CCn1c(/C=C/c2ccccc2)nc2ccccc2c1=O returned MITF TRPM1 HTS inactive, esBAF inh inactive, HSF1 inhib inactive, Wnt act inactive and HSF-1 act inactive.
For CC(=NC1CC1)C1=C(O)c2ccccc2C1=O the results were MITF TRPM1 HTS 98, esBAF inh inactive, HSF1 inhib inactive, Wnt act inactive and HSF-1 act inactive.
O=C(CNc1ccc2ccccc2c1)N/N=C/c1ccc(OC(=O)/C=C/c2ccco2)cc1 was read as MITF TRPM1 HTS inactive, HSF1 inhib inactive, Wnt act 51 and HSF-1 act inactive.
COc1c([N+](=O)[O-])c(=O)oc2ccccc12 was read as MITF TRPM1 HTS inactive, HSF1 inhib -72.4, Wnt act inactive and HSF-1 act inactive.
Screening COc1ccccc1-c1cn(CC[C@H]2CC[C@@H](NC(=O)C3CCOCC3)[C@@H](CO)O2)nn1 returned esBAF inh inactive.
`Nc1ccc2c(c1Br)Cc1ccccc1-2` gave MITF TRPM1 HTS inactive, esBAF inh inactive and Wnt act inactive.
For C[C@@H]1CN([C@@H](C)CO)S(=O)(=O)c2ccc(Br)cc2O[C@H]1CN(C)C the results were esBAF inh inactive.
`Cc1ccc(/C=C/C(=O)Nc2cc(C)on2)cc1` gave MITF TRPM1 HTS inactive, esBAF inh inactive, HSF1 inhib inactive, Wnt act 35 and HSF-1 act inactive.
For O=[N+]([O-])c1cccc(/C=N/N2CCN(Cc3ccccc3)CC2)c1 the results were MITF TRPM1 HTS inactive, esBAF inh inactive, HSF1 inhib inactive, Wnt act inactive and HSF-1 act inactive.
O=C(Nc1ccc2c(c1)CCCN2C(=O)c1cccs1)c1cccc(F)c1 was read as MITF TRPM1 HTS inactive, esBAF inh inactive, HSF1 inhib inactive, Wnt act inactive and HSF-1 act 60.
`O=C1/C(=C/c2ccco2)SC(=S)N1CCC(=O)N1CCCCC1CCO` (configuration not stated) gave MITF TRPM1 HTS inactive, esBAF inh inactive, HSF1 inhib inactive, Wnt act inactive and HSF-1 act 55.
CCN(CCn1cccn1)C(=O)c1cc(COc2ccccc2SC)on1 was read as MITF TRPM1 HTS inactive, HSF1 inhib inactive, Wnt act inactive and HSF-1 act inactive.
Screening CO[C@@H]1CN(C)C(=O)c2cc(NC(C)=O)ccc2OC[C@H](C)N(C(=O)CN(C)C)C[C@@H]1C returned esBAF inh inactive.
Screening C[C@@H]1CCCCO[C@H](CN(C)C(=O)Nc2ccc(C(F)(F)F)cc2)[C@@H](C)CN([C@H](C)CO)C(=O)c2cc(NC(=O)CCC(F)(F)F)ccc2O1 returned esBAF inh inactive.
Screening CCc1cc[n+](CC(=O)Nc2ccc(Cl)cc2Cl)cc1 returned MITF TRPM1 HTS inactive, HSF1 inhib -72, Wnt act inactive and HSF-1 act inactive.
`Cc1cc(C)c(NC(=O)CSc2nncn2-c2cccnc2)c(C)c1` gave MITF TRPM1 HTS inactive, HSF1 inhib -54, Wnt act inactive and HSF-1 act inactive.
For c1ccc(-n2cc(CN3CCCC3)c(-c3ccc4c(c3)OCO4)n2)cc1 the results were MITF TRPM1 HTS inactive, esBAF inh inactive, HSF1 inhib inactive, Wnt act inactive and HSF-1 act 55.
Screening Cc1ccccc1-c1nnc(-c2ccc(Br)cc2)o1 returned esBAF inh 69, HSF1 inhib inactive, Wnt act 44 and HSF-1 act inactive.
COc1cc(C)ccc1OCc1cc(C(=O)N2CCC(c3ccc(F)cc3)C2)no1 (configuration not stated) was read as MITF TRPM1 HTS 82, esBAF inh 82, HSF1 inhib inactive, Wnt act 41 and HSF-1 act inactive.
Fc1cccc(/C=N/NC(=S)Nc2ccccc2Cl)c1 was read as MITF TRPM1 HTS inactive, HSF1 inhib inactive and HSF-1 act 87.
Cn1c(=O)c2c(O)c(Cc3ccccc3)c(=O)[nH]c2n(C)c1=O was read as MITF TRPM1 HTS inactive, esBAF inh 53, HSF1 inhib inactive, Wnt act inactive and HSF-1 act inactive.
`CCCCC(=O)Nc1cccc(-c2nnc(-c3ccccc3)o2)c1` gave MITF TRPM1 HTS inactive, esBAF inh inactive, HSF1 inhib inactive and HSF-1 act inactive.
C[C@H](O)C#Cc1cnc2c(c1)C(=O)N([C@@H](C)CO)C[C@@H](C)[C@H](CN(C)C(=O)c1ccccc1)O2 was read as esBAF inh inactive.
Screening C[C@H](CO)N1C[C@H](C)[C@H](CN(C)Cc2ccc3c(c2)OCCN3C)OCc2ccccc2-c2ccccc2C1=O returned esBAF inh inactive.
Screening O=C(Nc1ccccc1)c1ccccc1O returned esBAF inh 51, HSF1 inhib inactive and HSF-1 act inactive.
Screening Cc1cccc(CS(=O)(=O)c2ncc(Cl)c(C(=O)Nc3c(C)cccc3C)n2)c1 returned MITF TRPM1 HTS inactive, esBAF inh inactive, HSF1 inhib inactive, Wnt act inactive and HSF-1 act 482.
CCCNC(=O)C[C@H]1CC[C@@H]2[C@H](COC[C@@H](O)CN2C(=O)Nc2ccccc2OC)O1 was read as esBAF inh inactive.
For CCCN1[C@H](C(=O)N(C)C)[C@@H](CO)[C@@H]2Cn3c(ccc(-c4ccccc4OC)c3=O)[C@@H]21 the results were esBAF inh inactive.
For Cc1ccccc1C(=O)N=c1sccn1C the results were MITF TRPM1 HTS inactive, HSF1 inhib inactive and HSF-1 act inactive.
CC(C)CCNC(=O)CSc1nc2ccccc2c(=O)[nH]1 was read as MITF TRPM1 HTS inactive, esBAF inh inactive, HSF1 inhib inactive and HSF-1 act 55.

Bioassay records deposited in PubChem BioAssay by Broad Institute.
